# Screens deposited in PubChem BioAssay by Buhrlage Lab, Dana-Farber Cancer Institute and Novartis Institutes for BioMedical Research (Cambridge, Mass).
# USP30 inh: inhibitors of human USP30 deubiquitinase; purified USP30, Ub-rhodamine cleavage fluorescence; Ubiquitin carboxyl-terminal hydrolase 30 (Homo sapiens), Q70CQ3; actives 5.3% (n = 47,000); inhibition, % at 25 µM
# USP7 inh: inhibitors of human USP7 deubiquitinase; Ubiquitin carboxyl-terminal hydrolase 7 (Homo sapiens), Q93009; purified USP7, Ub-rhodamine cleavage fluorescence; inhibition, % at 20 µM; actives 0.3% (n = 47,000); AID 1645854, 2021
# USP10 inh: inhibitors of human USP10 deubiquitinase. purified USP10, Ub-rhodamine fluorescence, 60 min. Ubiquitin carboxyl-terminal hydrolase 10 (Homo sapiens), Q14694. actives 1.1% (n = 47,000). inhibition, % at 20 µM
# USP28 inh: inhibitors of human USP28 deubiquitinase; purified USP28, Ub-rhodamine cleavage fluorescence, 30 min; inhibition, % at 25 µM; AID 1645857, 2021; actives 3% (n = 47,000)
# Target sequence (Q96RU2 whole entry, looked up): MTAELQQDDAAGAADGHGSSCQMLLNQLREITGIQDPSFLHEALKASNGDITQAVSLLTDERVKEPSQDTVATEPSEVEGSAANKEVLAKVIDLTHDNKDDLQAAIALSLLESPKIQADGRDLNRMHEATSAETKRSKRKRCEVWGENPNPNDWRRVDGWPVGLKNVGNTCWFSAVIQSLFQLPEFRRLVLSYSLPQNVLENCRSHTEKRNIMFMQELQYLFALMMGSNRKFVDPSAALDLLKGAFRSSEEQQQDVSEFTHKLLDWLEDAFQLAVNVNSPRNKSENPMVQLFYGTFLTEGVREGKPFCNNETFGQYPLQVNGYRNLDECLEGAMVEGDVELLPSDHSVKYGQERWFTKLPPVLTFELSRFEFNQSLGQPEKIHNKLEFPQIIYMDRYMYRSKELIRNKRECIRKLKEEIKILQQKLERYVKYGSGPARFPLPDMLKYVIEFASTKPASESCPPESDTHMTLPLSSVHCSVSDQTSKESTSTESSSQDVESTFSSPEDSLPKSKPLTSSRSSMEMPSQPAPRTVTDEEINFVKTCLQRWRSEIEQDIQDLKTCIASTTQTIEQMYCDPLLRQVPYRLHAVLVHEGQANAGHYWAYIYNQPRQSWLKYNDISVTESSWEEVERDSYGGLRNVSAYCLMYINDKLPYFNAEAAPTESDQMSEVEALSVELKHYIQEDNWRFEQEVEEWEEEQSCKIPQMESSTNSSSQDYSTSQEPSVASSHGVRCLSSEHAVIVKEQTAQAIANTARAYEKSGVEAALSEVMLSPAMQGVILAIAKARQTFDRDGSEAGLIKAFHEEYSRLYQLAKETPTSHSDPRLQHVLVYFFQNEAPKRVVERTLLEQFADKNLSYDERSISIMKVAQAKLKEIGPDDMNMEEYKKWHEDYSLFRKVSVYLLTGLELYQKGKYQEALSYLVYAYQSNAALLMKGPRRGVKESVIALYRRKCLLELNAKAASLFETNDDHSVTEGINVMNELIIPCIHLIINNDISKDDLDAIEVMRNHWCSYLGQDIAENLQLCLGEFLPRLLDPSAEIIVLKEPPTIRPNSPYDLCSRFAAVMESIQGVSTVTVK
# USP8 inh: inhibitors of human USP8 deubiquitinase; Ubiquitin carboxyl-terminal hydrolase 8 (Homo sapiens), P40818; purified USP8, Ub-rhodamine cleavage fluorescence, 30 min; inhibition, % at 20 µM; actives 4.2% (n = 47,000); AID 1645853, 2021
# USP17 block: inhibitors of human USP17 deubiquitinase | purified USP17, Ub-rhodamine cleavage fluorescence, 3 h | inhibition, % at 50 µM | actives 6.5% (n = 47,000) | AID 1645855, 2021
# The depositor's hits bear a star; i = inactive; x = no result shown. The list is not random: actives were taken first. Their share in the collection is about 13%. No stated cut-off is given here; in the data, active means inhibition above about 30%; inactive means the rest.
SMILES,USP30 inh,USP7 inh,USP10 inh,USP28 inh,USP8 inh,USP17 block
Cc1ccc(-n2cc(-c3ccccc3)c3c(NCc4ccco4)ncnc32)cc1,-69,-3,-1,-18,1,0
CC(C)c1cc(NCC2CCCO2)n2nc(-c3cccnc3)nc2n1 (centres undefined),13,0,0,-6,12,6
CC1CSc2ccc(S(=O)(=O)N3CCOCC3)cc2NC1=O (centres undefined),-4,-5,0,-1,-4,0
COc1ccccc1N1CCN(C(=O)c2cccc(N3C(=O)CCS3(=O)=O)c2)CC1,-8,0,1,-2,1,-4
CC(C)(C)c1nn(-c2ccccc2)c2[nH]c(=O)c(CNC3CC3)cc12,-36,3,6,-9,82*,22
CCOc1ccc(N2CC(C(=O)N(Cc3ccccc3)c3nc4c(C)cccc4s3)CC2=O)cc1 (centres undefined),-2,7,0,17,8,-6
CCCc1cc(C2CCCN2C(=O)Cc2c(F)cccc2Cl)no1 (centres undefined),9,-10,3,6,10,6
CC(C)(C)CC(=O)N1CCc2cc(-c3csc(NC(=O)CN4CCc5ccccc5C4)n3)ccc21,-68,-4,-3,-14,9,-8
c1nc(NCCCN2CCOCC2)c2sc3nc(N4CCOCC4)c4c(c3c2n1)CCC4,1,2,2,2,-40,-1
CCOC(=O)N1CCN(C(=O)c2cc(S(=O)(=O)N3CCOCC3)ccc2OC)CC1,17,6,0,6,0,12
CCc1ccccc1NC(=O)Cn1c(=O)n(CCC(=O)NCC2CCCO2)c(=O)c2cc(OC)c(OC)cc21 (centres undefined),16,0,-3,7,-1,30*
COc1ccc(C(C)NC(=O)c2cnc(-c3ccccc3)nc2-c2ccncc2)cc1 (centres undefined),i,-1,-9,-126,5,40*
C=C(C)CSc1nc(Cc2ccccc2)nc2sc3c(c12)CC(C)(C)OC3,11,9,3,33*,10,8
CC(C)Cc1nc2sc3c(SCC(=O)Nc4ccc(Cl)cc4)ncnc3c2c2c1CCC2,9,6,0,3,-4,13
Cn1cc(C2CCCCCN2C(=O)c2c(F)cccc2F)cn1 (centres undefined),-25,5,2,4,8,-1
NS(=O)(=O)c1cc(C(=O)OCC(=O)Nc2ccc(N3CCOCC3)cc2)ccc1Cl,14,2,6,-1,21,34*
CCOc1ccc(NC(=O)COc2cccc(-n3cnnn3)c2)cc1,34*,1,3,55*,10,8
Cc1cc(=O)n(CC(=O)Nc2ccccc2)c(Nc2ccc(C)c(C)c2)n1,8,0,2,-7,-31,1
COc1ccc(NC(=O)Cn2c(=O)n(CC(=O)NCc3ccc(C)cc3)c(=O)c3sccc32)cc1OC,75*,9,13,70*,1,71*
CCCN1C=NS(=O)(=O)c2cc(C(=O)Nc3cc(Cl)ccc3OC)ccc21,35*,1,5,10,23,16
Cc1cc(C)n(-c2nc3ccccc3nc2NCCc2ccc(Cl)cc2)n1,-12,x,-2,-2,0,-10
COc1ccc(C(C)=O)cc1COC(=O)c1ccc2c(c1)S(=O)(=O)N=C1CCCCCN12,38*,17,24,26,24,45*
Cc1ccc(Sc2c(C(F)(F)F)[nH]n(-c3ccccc3)c2=O)cc1,28,-9,20,7,-45,33*
CCn1c(=O)[nH]c2c(C(=O)N3CCC(Cc4ccccc4)CC3)snc2c1=O,23,3,1,10,5,6
CCN(CC)c1ccc2ccc(C(=O)NC(C)C)cn12,-123,-12,-9,-51,-230,-71
SMILES,USP30 inh,USP7 inh,USP10 inh,USP28 inh,USP8 inh,USP17 block
Cc1cc(NC(=O)Cn2c(=O)n(CCc3ccccc3)c(=O)c3ccccc32)n[nH]1,6,-3,8,0,10,25
COc1ccc(S(=O)(=O)N2CCOCC2)cc1NC(=O)COc1ccc([N+](=O)[O-])cc1,8,-3,4,8,-43,18
O=C1NCc2c1c1c3ccccc3[nH]c1c1[nH]c3ccccc3c21,37*,4,10,19,5,51*
O=C(NCc1nc2ccccc2[nH]1)c1cccc(S(=O)(=O)N2CCc3ccccc32)c1,59*,10,7,29,-61,31*
COc1ccccc1CNC(=O)Cn1c(=O)[nH]c2c(-c3ccccc3)c[nH]c2c1=O,-110,6,-4,-6,-13,44*
COc1cccc(Nc2cc(C(=O)Nc3ccccc3)ccn2)c1,10,-5,0,1,-1,36*
CCc1ccc(NC(=O)CCNc2cc(C)nc3nc(-c4cccnc4)nn23)cc1,-47,-2,-3,-42,-2,34*
COc1ccc([N+](=O)[O-])cc1NC(=O)COC(=O)C1CCCN1S(=O)(=O)c1ccc(Cl)cc1 (centres undefined),35*,0,6,4,-19,0
COC[C@H]1C[C@@H]2CN(S(=O)(=O)c3cccc(OC)c3)C(C)[C@H]1N2C (some centres undefined),0,-3,4,-16,0,-9
CCOc1ccc(NS(=O)(=O)c2ccc(C)c(C(=O)OCC(=O)c3ccc([N+](=O)[O-])cc3)c2)cc1,9,6,19,9,-15,24
CCn1cc(C(=O)Nc2ccc3ccccc3c2)c(=O)c2ccc(C)nc21,-98,-3,-6,-13,-8,33*
COc1ccc(C(N)=O)c(OCc2noc(-c3ccccc3Cl)n2)c1,-127,3,-6,-28,7,-25
COc1ccccc1CCNc1ncnc2c1[nH]c1ccccc12,-11,10,2,0,0,-3
COc1ccc2c(c1)c(=O)c(S(=O)(=O)c1ccc(F)cc1)cn2Cc1cccc(F)c1,25,-6,39*,0,25,16
CC(C)c1ccc(NC(=O)Cn2c(CNC(=O)c3ccccc3)nc3ccccc32)cc1,-19,-20,-6,-5,-28,-28
Cc1ccc(NC(=O)C2CCN(S(C)(=O)=O)c3ccccc3O2)c(C)c1 (centres undefined),4,4,2,0,1,-1
Cc1ccc(-c2nc(N3CCCC(O)C3)ncc2-c2cnccn2)s1 (centres undefined),-139,-9,-5,-24,18,73*
COC(=O)CN1c2ccccc2NC2=C(C(=O)CC(C)(C)C2)C1c1cccs1 (centres undefined),31*,1,4,9,-5,2
O=C(Cn1ccc2ccn(Cc3ccccc3)c2c1=O)Nc1ccccc1Cl,10,17,27,8,77*,33*
O=C(Nc1ccc(N2CCC(n3cccc3)CC2)cc1)c1ccccc1,2,8,15,-3,30*,0
N#C/C(=C/c1ccc(OCc2cccc(C(=O)O)c2)cc1)c1ccccc1,26,1,23,26,2,27
